In the library only some 3% were active in any assay of this set; here they are far more common.
S16 viability – S16 Schwann cell cytotoxicity | S16 Pmp22-F2sN Schwann cells viability, CellTiter-Glo, 24 h | Potency, µM (series often up to 57.5 µM), without a hit: at the highest dose activity change, negative = cytotoxicity, most hits filed as cytotoxic | 0.48% of 43,000 active | AID 1508642; note: nearly all actives have a fitted effect of over 65% in size
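S16 Schwann cells carrying the Pmp22-F2sN reporter, seeded in 1536-well format, were exposed to library compounds for 24 h at 37C. Viability was read as CellTiter-Glo luminescence after 15 min at room temperature.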
p53null 32C kill – kills p53 null cells at the permissive temperature | H1299-neo p53 null cells, ATP luminescence, 24 h, 32C | Potency, µM (titrated, usually from 46.1 µM), without a hit: at the top dose activity change, negative = cytotoxicity, usual class: cytotoxic | 0.62% of 55,000 active | AID 903;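 note: 0% = DMSO only and -100% = full killing by 100 µM tamoxifen; nearly all actives have a fitted effect of over 55% in size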
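H1299-neo (p53 null) cells, 600/well, treated 24 h at 32C with compound up to 46 uM; ATPlite luminescence viability, normalized to DMSO and 100 uM tamoxifen; AC50 by Hill fit.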
p53null 39C kill – selectivity test: cytotoxicity in p53 null cells, nonpermissive temperature; Potency, µM (doses to about 46.1 µM), without a hit: at the highest dose activity, negative = cell killing, hits mostly cytotoxic; AID 904; H1299 p53-null (neo) cells, 39C, ATPlite viability, 24 h; 0.97% of 55,000 active;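 note: 0% = DMSO only and -100% = full killing by 100 µM tamoxifen; nearly all actives have a fitted effect of over 50% in size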
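Cells seeded at 600/well, 37C overnight. Compound added (up to 46 uM), plates shifted to 39C for 24 hr. ATPlite added, luminescence read after 20 min at room temperature.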
PMP22 txn prim – modulates PMP22 transcription in S16 Schwann cells | S16 Pmp22-F2sN Schwann cells (luciferase reporters placed in the Pmp22 gene), FLuc/NLuc coincidence luminescence, 24 h | Potency, µM (doses to about 57.5 µM), for the others: top-dose activity change, negative = inhibition, hits mostly inhibitors | 2% of 43,000 active | AID 1508649; active = clear falling dose curves in both reporters; inconclusive = both reporters move, but less clearly or upward; inactive = either reporter flat; the % is the NLuc reporter signal
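Reporter cells (S16 Pmp22-F2sN, 500–1,000 per well) exposed to compounds for 24 h, 37C, 5% CO2; lysis with FLuc read after 10 min, then Stop&Glo and NLuc read after 10 min.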
OvCa metastasis – ovarian cancer metastasis inhibition, 3D TME model | SKOV3ip1-GFP adhesion/invasion on 3D omental model, fluorescence | Potency, µM (top dose mostly 45.8 µM), inactives show top-dose activity change, negative = inhibition, usual class: inhibitors | 0.1% of 46,000 active | AID 1963576;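 note: plate controls were DMSO wells for no effect and tomatine positive control wells for full effect; nearly all actives have a fitted effect of over 65% in size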
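Adhesion/invasion was scored as fixed GFP-labeled SKOV3ip1 cell counts (488/509 nm), normalized to DMSO and tomatine controls. Cancer cells in serum-free medium, with four compound doses (0.36-46 umol/L), sat 2 hr at RT then 16 hr at 37 C on a 48 hr fibroblast/mesothelial/ECM culture.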
mTORC1 inh – mTORC1 pathway inhibition measured by phospho-rpS6. 0.78% of 44,000 active. Tsc2-/- p53-/- MEF, phospho-rpS6 immunofluorescence/PI, 24 h. Potency, µM (top dose mostly 38.3 µM), inactives show at the top dose activity change, negative = inhibition, hits mostly inhibitors;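 note: plate controls were DMSO for no effect and rapamycin for full effect; nearly all actives have a fitted effect of over 50% in size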
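Readout is phospho-S6 Alexa 488 signal normalized to PI per well, reported as % active cells with thresholds set from rapamycin (7.5 nM) and DMSO controls. Cells: Tsc2-/-, p53-/- MEFs, 24 hrs compound at 37 C; PI cell number serves as viability.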
* marks the source's active call; other numbers are inactive results. Unless noted, calls come from the whole dose curve; as a rule, active = well fitted curve in the direction sought with a large enough effect; inconclusive = small, poorly fitted or top-dose-only effect, or another doubt; inactive = no such curve, though single readings can be large; an effect the other way counts as inactive or inconclusive. Unless noted, % is set by controls: 0 for no effect and ±100 for the full control effect; potency is the fitted concentration of half-maximal effect.

For CN(c1ccccc1)S(=O)(=O)c1ccc(NC(=O)c2nc(S(C)(=O)=O)ncc2Cl)cc1 the results were S16 viability 4.5µM*, p53null 32C kill 22µM*, p53null 39C kill inconclusive, PMP22 txn prim 2.1µM*, OvCa metastasis inactive and mTORC1 inh 1.2µM*.
CC(C)NC(=O)C1CCN(C(=O)c2cc3sccc3n2Cc2ccc(Cl)cc2)CC1 was read as S16 viability inconclusive, p53null 32C kill 14%, p53null 39C kill -7%, PMP22 txn prim 9.5µM*, OvCa metastasis -3% and mTORC1 inh 1%.
For CC(C)c1ccc(Nc2c(-c3ccccc3O)nc3cnccn23)cc1 the results were S16 viability -9%, p53null 32C kill 34%, p53null 39C kill 25µM*, PMP22 txn prim inconclusive, OvCa metastasis -11% and mTORC1 inh -25%.
`COc1c(Cl)cc2c([nH]c3cnccc32)c1NC(=O)c1cccnc1C` gave OvCa metastasis -1%.
Screening C[C@H](O)[C@@H]1C(=O)N2C(C(=O)O)=C(S[C@@H]3CN[C@H](CNS(N)(=O)=O)C3)[C@@H](C)[C@@H]12 returned OvCa metastasis 19%.
COc1ccc(-c2noc(CSc3nnc(C)n3-c3ccc(C)cc3)n2)cc1 was read as S16 viability inconclusive, p53null 32C kill -9%, p53null 39C kill -7%, PMP22 txn prim inconclusive, OvCa metastasis 1% and mTORC1 inh -15%.
`C=CC[N+]1([C@H]2C[C@H]3[C@@H]4CC[C@H]5C[C@H](O)[C@@H](N6CCOCC6)C[C@]5(C)[C@@H]4CC[C@]3(C)[C@H]2OC(C)=O)CCCC1` gave OvCa metastasis -14%.
`Cc1cc(Nc2cccc(Cl)c2)nc2ccc(NC(=O)c3cncc(Br)c3)cc12` gave S16 viability inconclusive, p53null 32C kill -18%, p53null 39C kill 20µM*, PMP22 txn prim inconclusive, OvCa metastasis inactive and mTORC1 inh -7%.
Screening O=C(NCCc1ccccc1)c1ccc(CSc2nc3cccnc3n2Cc2ccc(F)cc2)cc1 returned S16 viability -26%, p53null 32C kill 12%, p53null 39C kill -1%, PMP22 txn prim -35%, OvCa metastasis -9% and mTORC1 inh -3%.
Screening O=C(CC1(O)C(=O)Nc2cc(Cl)cc(Cl)c21)c1ccccc1O (stereo unspecified) returned p53null 32C kill 4% and p53null 39C kill -12%.
For COc1ccc(CCN2CCC(CNC(=O)c3cnn(-c4cccc(Cl)c4)c3C3CCN(C(=O)OC(C)(C)C)CC3)CC2)cc1 the results were S16 viability inconclusive, p53null 32C kill 4%, p53null 39C kill 20µM*, PMP22 txn prim inconclusive, OvCa metastasis inconclusive and mTORC1 inh inconclusive.
CN(C)c1nc(Cc2ccc(NC(=O)c3ccc4ccccc4c3)cc2)nc(Cl)c1CC(=O)O was read as OvCa metastasis -21%.
For N#Cc1c(C(F)(F)F)cc(-c2cccs2)nc1SCC(=O)Nc1cccc(Br)c1 the results were S16 viability 1%, p53null 32C kill -9%, p53null 39C kill inconclusive, PMP22 txn prim -1%, OvCa metastasis 0% and mTORC1 inh 12µM*.
`COc1ccc(Cn2c(SCC(=O)NCc3ccccc3)nc3ccccc32)cc1` gave S16 viability inconclusive, p53null 32C kill 20%, p53null 39C kill 34%, PMP22 txn prim inconclusive, OvCa metastasis -7% and mTORC1 inh 7%.
Screening Cc1nnc(NC(=O)C(=O)c2cc(C)n(-c3ccc(C)c(C)c3)c2C)s1 returned S16 viability inconclusive, p53null 32C kill 3%, p53null 39C kill 0%, PMP22 txn prim 2.9µM*, OvCa metastasis 2% and mTORC1 inh 1%.
`Cc1cccc(NC(=O)c2nc(S(C)(=O)=O)ncc2Cl)c1` gave S16 viability 5µM*, p53null 32C kill 23%, p53null 39C kill 76%, PMP22 txn prim 2.4µM*, OvCa metastasis inconclusive and mTORC1 inh 3.3µM*.
`CC(=O)Nc1ccc([C@H](C)C(=O)Nc2ncc(C(C)C)s2)cc1` gave OvCa metastasis -1%.
For COc1ccc(/C=C/C(=O)Nc2ccc3nc(N4CCC(C)CC4)cc(C)c3c2)cc1 the results were S16 viability inconclusive, p53null 32C kill 2%, p53null 39C kill 3%, PMP22 txn prim -1%, OvCa metastasis 6% and mTORC1 inh -10%.
Screening CCS(=O)(=O)c1ncc(Cl)c(C(=O)Nc2c(C(=O)Nc3cccc(C)c3)oc3ccccc23)n1 returned S16 viability 2.2µM*, p53null 32C kill inconclusive, p53null 39C kill inconclusive, PMP22 txn prim 3.2µM*, OvCa metastasis -8% and mTORC1 inh inconclusive.
O=C(CC1(O)C(=O)N(Cc2ccccc2)c2ccc(Br)cc21)c1ccccc1 (stereo unspecified) was read as S16 viability -14%, p53null 32C kill inconclusive, p53null 39C kill 13µM*, PMP22 txn prim inconclusive, OvCa metastasis inactive and mTORC1 inh inconclusive.
Screening O=C(CCCCCCC(=O)Nc1ccc([C@H]2O[C@@H](CSc3nc(-c4ccccc4)c(-c4ccccc4)o3)C[C@@H](c3ccc(CO)cc3)O2)cc1)NO returned OvCa metastasis -15%.
Screening CC(=O)c1ccc(NC(=O)CSc2nnc(NC(=O)NC3CCCCC3)s2)cc1 returned S16 viability 8%, p53null 32C kill 6.3µM*, p53null 39C kill 7.9µM*, PMP22 txn prim -9%, OvCa metastasis inactive and mTORC1 inh -2%.
Screening N#Cc1ccc(OC(=O)c2cc(-c3ccc4c(c3)OCCO4)on2)cc1 returned S16 viability -3%, p53null 32C kill inconclusive, p53null 39C kill inconclusive, PMP22 txn prim -25%, OvCa metastasis -25% and mTORC1 inh -1%.
`CCC(C)S(=O)(=O)c1oc(-c2cccs2)nc1S(=O)(=O)c1ccccc1` (stereo unspecified) gave S16 viability 2.5µM*, p53null 32C kill 25µM*, p53null 39C kill inconclusive, PMP22 txn prim 1.4µM*, OvCa metastasis -20% and mTORC1 inh 1.2µM*.
`Nc1nc(=O)n([C@H]2C[C@H](O)[C@@H](CO)O2)cc1F` gave OvCa metastasis 27%.
Screening CC(=O)NC1=C(NC2CCS(=O)(=O)C2)C(=O)c2ccccc2C1=O (stereo unspecified) returned p53null 32C kill 11µM* and p53null 39C kill inconclusive.

Screening data: PubChem, National Center for Advancing Translational Sciences (NCATS)
